The list is not random: actives were taken first. Their share in the collection is about 6.8%.
A340 absorber: compounds absorbing at 340 nm; AID 708; fold change at 10 µM; 65,000 tested, under 10 active; compound absorbance at 340 nm, fold over control;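 active means at 10 µM dose, initial 340 nm absorbance at least 2 fold that of control wells; inactive means change under 2 fold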;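 further: initial absorbance extrapolated from kinetic A340 decline of NADH oxidation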
NADH coupling: inhibitors of enzymes used to reach an NAD/NADH endpoint | coupled PK/LDH NADH assays, four targets | IC50, µM (top dose mostly 10 µM), for inactives: at the top dose inhibition | 65,000 compounds, 0.02% hits | AID 774;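 active means single-dose screening hits from any of four coupled enzyme assays that gave an IC50 when retested across doses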;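 further: the DPM-DC format reads NADH fluorescence rather than 340 nm absorbance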
PMK inhibit: S. pneumoniae PMK inhibition. inhibition, % at 10 µM. AID 539. 65,000 compounds, 0.49% hits. purified PMK, PK/LDH-coupled NADH absorbance 340 nm;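 active means top-ranked compounds by inhibition in the single 10 µM screen, taking a fixed number of the strongest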;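 further: 0% = full reaction with DMSO carrier and 100% = background rate without enzyme reaction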
Fluor 339 460: intrinsic fluorescence of library compounds, ex339/em460 – biochemical, MLSMR library, data from DPM-DC assay, artefact control, profiling panel. compound autofluorescence, ex339/em460 nm, NADH buffer; stronger effect = higher value; 1 = no-compound wells, NADH background. fluorescence fold increase at 10 µM. 65,000 compounds, 5.5% hits. AID 709;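 active means at 10 µM, mean starting fluorescence two-fold or more over control wells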;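 further: signal is the first read of a kinetic run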
DPM-DC inhibit: S. pneumoniae DPM-DC inhibition | purified DPM-DC, PK/LDH coupled NADH fluorescence | calls only at 10 µM | 65,000 compounds, 0.49% hits;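 active means the 320 compounds with the highest percent inhibition in the single-dose primary screen, excluding strongly autofluorescent ones, cut at about 32% in these data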;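 further: kinetic rate of NADH fluorescence loss reporting ADP formed by the decarboxylase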
MK inhibit: blocks S. pneumoniae mevalonate kinase; purified MK, PK/LDH-coupled NADH absorbance 340 nm; inhibition, % at 10 µM; 65,000 compounds, 0.48% hits;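 active means ranked among the strongest by inhibition in the single 10 µM screen, a fixed top-ranked set picked for dose follow-up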
Active calls of the source: *; i = inactive; / = not tested or not shown; + = active, no number.

SMILES	A340 absorber	NADH coupling	PMK inhibit	Fluor 339 460	DPM-DC inhibit	MK inhibit
CCCCCNC(=O)c1ccc2c(=O)n(CC3CCCO3)c(=O)[nH]c2c1 (centres undefined)	1.05	1.0%	2.0	2.03*	i	0.0
COc1ccccc1N1CCN(Cc2ccsc2)CC1	1.06	14.0%	0.0	1.03	i	42.0*
COC(=O)c1ccc(-c2nc3ccccc3o2)cc1	1.06	2.0%	3.0	4.57*	/	0.0
CCOC(=O)c1ccccc1NC1c2ccccc2C(=O)N1c1ccc(C)cn1 (centres undefined)	1.03	4.0%	2.0	1.56	i	5.0
CCN(c1ccccc1)S(=O)(=O)c1ccc2[nH]cc(C(=O)N3CCOCC3)c(=O)c2c1	1.13	11.0%	22.0	2.11*	/	0.0
N#Cc1sc2nc3c(c(-c4cccnc4)c2c1N)CCC3	1.09	8.0%	7.0	1.18	i	7.0
N=c1c(C(=O)NCc2ccc3c(c2)OCO3)cc2c(=O)n3ccccc3nc2n1Cc1cccnc1	1.04	2.0%	1.0	1.63	i	4.0
COc1ccc(N2CCN(c3ccc(NC(=O)C4CCCCC4)cc3C#N)CC2)cc1	1.02	5.0%	8.0	2.19*	i	1.0
COc1ccc(C(=O)NCC2OCCc3ccccc32)c(O)c1 (centres undefined)	1.02	13.0%	7.0	1.69	i	7.0
CN1CCN(C(=O)CSc2nc(-c3cccs3)ccc2C#N)CC1	1.15	7.0%	0.0	2.3*	/	13.0
CC(=O)n1c2ccccc2c2c1c1ccccc1n2C	1.13	7.0%	12.0	2.09*	/	2.0
CCOC(=O)CCc1c(C)c2ccc(OCc3nn[nH]n3)cc2oc1=O	1.13	6.0%	11.0	3.78*	/	0.0
CCOC(=O)C1CCCN(Cc2cc(Br)c(OC)cc2OC)C1 (centres undefined)	1.08	17.0%	0.0	1.12	i	50.0*
CC(C)OCCCn1c(=S)[nH]c2ccc(N3CCOCC3)cc2c1=O	1.04	15.0%	15.0	3.69*	i	5.0
CCC(=O)N(Cc1ccc2c(c1)OCO2)Cc1cc2cc(OC)ccc2[nH]c1=O	1.03	15.0%	18.0	1.72	i	17.0
Oc1ccc(-c2nc3ncccn3c2Nc2ccc3c(c2)OCCO3)cc1	1.08	9.0%	12.0	1.07	i	15.0
O=C(CN1C(=O)NC2(CCCc3ccccc32)C1=O)N1CCc2ccccc2C1 (centres undefined)	1.03	1.0%	2.0	1.12	i	0.0
CCCN(CCC)S(=O)(=O)c1ccc(C(=O)Nc2nnc(-c3cccc(OC)c3)o2)cc1	1.02	5.0%	11.0	2.12*	/	0.0
COc1c2occc2c(OC)c2c(=O)cc(C(F)(F)C(F)(F)F)oc12	1.04	3.0%	1.0	1.05	i	8.0
Cc1ccc(S(=O)(=O)c2c(N)n(CC3CCOC3)c3nc4ccccc4nc23)cc1 (centres undefined)	1.08	9.0%	15.0	2.09*	/	2.0
Cn1c(/N=C/c2c[nH]c3ccccc23)nc2ccccc21	1.05	5.0%	0.0	1.13	i	14.0
CCN(C(=O)c1cc2cc3ccc(C)cc3nc2o1)c1ccc(OC)cc1	1.04	3.0%	0.0	1.23	i	2.0
Cn1c(=O)[nH]c(=O)c2c1ncn2CCCc1ccccc1	0.98	4.0%	8.0	1.08	i	5.0
CN(C(=O)C1CCCO1)c1nnc(-c2ccncc2)s1 (centres undefined)	0.99	3.0%	8.0	2.6*	/	4.0
O=C(NCCCNC(=O)c1ccccn1)c1ccccn1	0.99	4.0%	25.0*	1.06	i	0.0
CCc1c(C)c2cc(Cl)c(O)c(CN(CC)CC)c2oc1=O	1.08	6.0%	6.0	3.7*	/	6.0
